From PubChem BioAssay AID504340 (NMMLSC, 2011)
“And” between values parts separate entries of the source, which are not always exact repeats. Identical values can stand only once. Unmarked numbers belong to inactive results. The source made the active and inactive calls.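 The calls were made as follows: active = GFP response above 150% of the DMSO control; inconclusive = Under 70 cell events counted for a yeast strain; inactive = the rest.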

Assay: yeast TOR pathway CIT2-GFP reporter retest – flow cytometry, third cherry pick, single plex, confirmation (AID 504340);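 also: median GFP fluorescence over all cells with no mother versus daughter split; sample signal as a ratio to the plate DMSO mean so 100% equals DMSO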
Conditions: S. cerevisiae CIT2-GFP strain, 3 h, at 10 µM, hits give high values

Row | Compound | GFP response vs DMSO
1 | CC(C)Nc1ncnc2ccc(Br)cc12 | 96.1%
2 | COc1ccc(OC)c(N/C(C)=C/C(=O)c2ccccc2)c1 | 99.3%
3 | NC(=O)COc1cccc2cccnc12 | 104%
4 | O=C(O)c1ccc2cccnc2c1O | 88%
5 | C[n+]1cccc2cccc([O-])c21 | 103%
6 | COCCCNc1nc(N)c([N+](=O)[O-])c(Nc2cc(OC)ccc2OC)n1 | 106%
7 | CSc1nc(S(C)(=O)=O)nc2[nH]c(=O)[nH]c12 | 106%
8 | CCOC(=O)CS(=O)(=O)c1nc(-c2ccccc2)cc(C(F)(F)F)n1 | 111%
9 | Cc1ccc(-c2cc(C(F)F)nc(S(C)(=O)=O)n2)cc1 | 91.2%
10 | Cc1ccc(C)c(Nc2ncnc(N)c2[N+](=O)[O-])c1 | 104%
11 | Oc1c(Br)cc(Br)c2cccnc12 | 189% (active)
12 | COc1cccc2c(=O)c(C(=O)O)c[nH]c12 | 99.3%
13 | O=C(N/N=C/c1ccccc1)c1cccc2ccccc12 | 97.7%
14 | CNc1cccc2c1C(=O)c1ccccc1C2=O | 104%
15 | C/C(=C\C(=O)c1ccc(Cl)cc1)Nc1ccc(Br)cc1 | 104%
16 | OCCNc1ncnc2ccc(Br)cc12 | 109%
17 | COc1ccccc1-c1cc(C(F)(F)F)nc(S(=O)(=O)CCCC(=O)O)n1 | 111%
18 | O=C(/C=C/Nc1cccc(O)c1)c1ccccc1 | 111%
19 | CC(=O)NCCOc1cccc2cccnc12 | 104%
20 | O=C(N/N=C/c1ccccc1O)c1cccc2ccccc12 | 92.8%

Row | Compound | GFP response vs DMSO
21 | C=CCNc1ncnc2ccccc12 | 103%
22 | COc1ccccc1-c1cc(C(F)(F)F)nc(S(=O)(=O)CCCC(=O)NC(C)C)n1 | 104% and 94.5%
23 | CC(=O)C(CC(=O)N1CCCC1)C(=O)Nc1ccc(Cl)cc1 (centres undefined) | 109%
24 | COc1ccccc1Nc1nc(NCCC(C)C)nc(N)c1[N+](=O)[O-] | 114%
25 | CCC(=O)Nn1cnc2c(c1=O)C1(CCCCC1)Cc1ccccc1-2 | 99.3%
26 | Cc1nc2c(O)cccc2cc1CO | 101%
27 | Cc1ccc(Nc2cc(=O)[nH]c(=O)[nH]2)cc1C | 104%
28 | COc1cccc(NC(=O)CC(C)=O)c1 | 106%
29 | COc1ccc(N/C(C)=C/C(=O)c2ccccc2)cc1 | 94.5%
30 | CCc1sc(C(=O)Nc2nc(-c3ccccn3)cs2)cc1C | 109%
31 | O=C(Nc1ccc(-c2nc3ccccc3o2)cc1)c1cccnc1 | 96.1%
32 | COCCCNc1nc(N)c([N+](=O)[O-])c(Nc2ccccc2OC)n1 | 107%
33 | CC(=O)NC(C)c1cc(Cl)c2cccnc2c1O (centres undefined) | 97.7%
34 | CCC(C)Nc1nc(N)c([N+](=O)[O-])c(Nc2cc(OC)ccc2OC)n1 (centres undefined) | 101%
35 | COc1ccc(OC)c2c(C)cc(C)nc12 | 99.3%
36 | COc1cccc(N/C=C/C(=O)c2ccc(C)cc2)c1 | 92.8%
37 | COc1ccccc1Nc1nc(NCC(C)C)nc(N)c1[N+](=O)[O-] | 114%
38 | COc1ccc(-c2cc(C(F)(F)F)nc(S(C)(=O)=O)n2)cc1OC | 112% and 109%
39 | O=C(Nc1ccccc1Cl)ON=C1c2ccccc2-c2ccccc21 | 116%
